# Screens from PubChem.
# The sample as a whole holds a higher share of hits than the screen did.
# GALC G270D act = raises human GALC G270D mutant activity in cells; 145M-Twi-hGALC-G270D cells, HMU-beta-Gal fluorescence, 48 h; actives 0.1% (n = 45,000); AID 1159614; P54803; Potency, µM (highest dose often 57.5 µM), usual class: activators; further: potency means the concentration at half of the fitted maximal effect; 0% is about no effect; nearly all actives have a fitted effect of over 65% in size
#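 qHTS, 1536-well; 145M-Twi-hGALC-G270D cells (WT line also made) in DMEM/F12 + 10% FBS; compound incubation on live cells; HMU-β-gal 0.1 mM final, pH 5.2, NaTC; carbonate stop; fluorescence increase = enhanced residual activity.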
# GALK inh = inhibitors of human galactokinase (GALK). P51570. recombinant GALK, Kinase-Glo ATP luminescence, 1 h. Potency, µM (highest dose often 57.5 µM), inactives show at the highest dose activity, negative = inhibition, hits mostly inhibitors. 44,000 tested, under 10 active. AID 1347072;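 further: plate controls were full GALK reaction for no effect and reaction lacking GALK for full effect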
# Target sequence (P51570 whole entry, looked up): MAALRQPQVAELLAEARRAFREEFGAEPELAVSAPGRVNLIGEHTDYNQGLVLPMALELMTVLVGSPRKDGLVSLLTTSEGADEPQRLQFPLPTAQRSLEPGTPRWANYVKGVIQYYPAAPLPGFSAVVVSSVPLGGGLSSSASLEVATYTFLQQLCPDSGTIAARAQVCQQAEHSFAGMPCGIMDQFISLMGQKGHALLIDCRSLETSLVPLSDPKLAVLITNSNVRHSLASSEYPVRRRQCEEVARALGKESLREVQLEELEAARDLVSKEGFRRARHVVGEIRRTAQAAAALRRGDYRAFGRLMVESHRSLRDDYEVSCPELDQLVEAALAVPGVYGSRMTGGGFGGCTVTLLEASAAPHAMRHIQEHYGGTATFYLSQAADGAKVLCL
#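 Reactions with and without enzyme served as controls. GALK at 5 nM phosphorylates 100 uM galactose using 35 uM ATP (HEPES pH 8.0, Mg2+) for 1 h at RT, with luminescence read 10 min after adding Kinase-Glo Plus.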
# FH mod = Identification of activators of human fumarate hydratase by quantitative high-throughput screening | Fumarate hydratase, mitochondrial (Homo sapiens), P07954 | FH coupled MDH/diaphorase resazurin fluorescence, 15 min | Potency, µM (top dose mostly 79.9 µM), for the others: at the top dose activity change, negative = inhibition, actives largely listed as inhibitors | actives 0.22% (n = 54,000) | AID 1347055, 2019; further: potency means the concentration at half of the fitted maximal effect; on the % scale 0 is the no-effect control and ±100 the full control effect; the screen sought activators but most active calls are inhibition curves; nearly all actives have a fitted effect of over 45% in size
# NTMT1 inhibitor = NTMT1 methyltransferase inhibition. NTMT1 MTase-Glo SAH luminescence, purified enzyme. Potency, µM (highest dose often 114 µM), for inactives: at the highest dose activity change, negative = inhibition, usual class: inhibitors. actives 2.5% (n = 59,000);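 further: potency means the concentration at half of the fitted maximal effect; plate controls were DMSO vehicle for no effect and no enzyme for full effect; nearly all actives have a fitted effect of over 65% in size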
# Target sequence (Q9BV86 whole entry, looked up): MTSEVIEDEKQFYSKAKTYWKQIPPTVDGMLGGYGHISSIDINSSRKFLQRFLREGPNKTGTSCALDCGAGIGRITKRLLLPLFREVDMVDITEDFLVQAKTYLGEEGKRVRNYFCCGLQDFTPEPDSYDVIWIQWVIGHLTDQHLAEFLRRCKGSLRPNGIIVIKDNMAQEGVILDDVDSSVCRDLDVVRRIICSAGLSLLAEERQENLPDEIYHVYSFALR
# B2AR arrestin ag = beta-arrestin recruitment by human beta2-adrenergic receptor ligands. P07550. 44,000 tested, under 10 active. Potency, µM (highest dose often 46.1 µM), most hits filed as activators. HTLA Tango cells, beta-arrestin recruitment, luciferase luminescence, 18 h;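 further: potency means the concentration at half of the fitted maximal effect; 0% = DMSO and full agonism = EC100 isoproterenol or metaproterenol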
#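 Tango cells expressing recombinant beta2-AR and beta-arrestin were treated with compounds (up to 46 microM titration) in DMEM with 1% FBS for 18 hr at 37 degrees C. Beta-arrestin recruitment drove tTA-dependent luciferase, read by luminescence; curves were fitted and classed.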
# TSG101-PTAP inh = inhibitors of HIV-1 PTAP binding to human TSG101, validation; Q99816; Fluorescence polarization, FITC-PTAP peptide/Tsg101, 20 min; Potency, µM (doses to about 115 µM), usual class: inhibitors; 44,000 tested, under 10 active; further: potency means the concentration at half of the fitted maximal effect; 0% is about no effect
#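 Steps: Tsg101 binding domain (10 uM final) in HEPES pH 7.5/NaCl/Tween 20/EDTA/TCEP; add compound; add FITC-PTAP peptide (50 nM final); incubate 20 min r.t.; read polarization.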
# * = called active by the depositor; i = inactive; u = inconclusive; x = no result given; ! = repeats disagree; [ ] = dose if it differs, or a comment. The call rests on the fitted dose curve; in most records, active means well fitted curve in the direction sought with a large enough effect; inconclusive means small, poorly fitted or top-dose-only effect, or another doubt; inactive means no such curve, though single readings can be large; an effect the other way counts as inactive or inconclusive.
SMILES,GALC G270D act,GALK inh,FH mod,NTMT1 inhibitor,B2AR arrestin ag,TSG101-PTAP inh
N=C1S/C(=C\c2ccc(-c3ccc4c(c3)C(=O)NC4=O)o2)C(=O)N1c1ccc(Br)cc1,x,x,x,-13.4%[57.5 µM],x,x
CCCCCCCCOc1ccccc1C(=O)Nc1ccc(C(=O)OCC[N+](C)(CC)CC)cc1,i,x,-14.5%[53.3 µM],3.55µM*!,x,x
COc1ccc(CCN2CCN(CCCc3ccccc3)CC2)cc1OC,x,x,3.0%,89.1µM*!,x,x
C[N+]1(CC2COC(c3ccccc3)(C3CCCCC3)O2)CCCCC1 (stereo unspecified),i,x,-0.6%[53.3 µM],15.8µM*,x,x
CNCCCOc1cc(F)c(-c2c(Cl)nc3ncnn3c2N[C@@H](C)C(F)(F)F)c(F)c1,x,x,x,28.2µM*,x,x
CC(C)c1c2cc(-c3ccnc(NC4CCC(NC5CCOCC5)CC4)n3)ccc2nn1C (stereo unspecified),x,x,-0.8%,44.7µM*,x,x
COc1ccc(NC(=O)N2CCN3CCCCC3C2)cc1OC (stereo unspecified),i,0.8%,-15.6%,-5.8%,i,i
FC(F)(F)c1cc(-c2ccc(CNc3nc(-c4ccccc4C(F)(F)F)nc4ccccc34)cc2)cc(C(F)(F)F)c1,x,x,x,11.2%,x,x
O=C1NC(=O)/C(=C/c2ccc(-c3ccc(F)cc3O)o2)S1,x,x,u,35.5µM*,x,x
Cc1ccc(S(=O)(=O)Nc2cccc(C(=O)Nc3nc(-c4ccccc4)cs3)c2Cl)cc1,x,x,x,6.5%,x,x
O=c1c(-c2ccc(O)cc2)coc2cc(OC3O[C@H](CO)[C@H](O)[C@H](O)[C@H]3O)cc(O)c12 (stereo partly specified),x,x,u,24.1µM*,x,x
COc1ccccc1-c1cc(Nc2cccc(CS(N)(=O)=O)c2)ncn1,x,x,7.2%,35.5µM*,x,x
O=C(CNC(=O)C1CCCCCC1)OC(C(=O)Nc1cc(C(F)(F)F)ccc1Cl)c1ccccc1 (stereo unspecified),x,x,x,9.4%,x,x
Nc1cc(C(F)(F)F)c(-c2nc(N3CCOCC3)nc(N3CCOCC3)n2)cn1,x,x,x,2.7%,x,x
CC1OC2OC3C(OCC(O)C3O)OC(=O)C34CCC(C)(C)CC3C3=CCC5C6(C)CC(O)C(OC7OC(CO)C(O)C(O)C7OC7OCC(OC(=O)CC(C)(O)CC(=O)OC1C(OC1OCC(O)C(O)C1O)C2O)C(O)C7O)C(C)(CO)C6CCC5(C)C3(C)CC4O (stereo unspecified),x,x,4.1%[53.3 µM],2.8%[29.8 µM],x,x
CC1CC=C2C1CC1(O)C(=O)CC2(C)C1(C)CO (stereo unspecified),x,x,4.3%,-2.5%[57.5 µM],x,x
O=C(O)C1(Cc2cccc(Nc3nccs3)n2)CCC(Oc2cccc(Cl)c2F)CC1 (stereo unspecified),x,x,-12.5%,28.2µM*,x,x
COc1ccccc1NC(=O)N1CCN(c2ccc3nnc(-c4ccc(F)cc4)n3n2)CC1,i,-11.3%,-14.2%,79.4µM*,i,i
O=C1C(SCCO)=C(SCCO)C(=O)c2ccccc21,x,x,7.94µM*,x,x,x
Cc1ccc(-c2ccc(=O)n(CC(=O)NCCc3ccc(O)cc3)n2)cc1,x,x,x,7.4%,x,x
C[C@@H]1O[C@@H](O[C@H]2[C@H](OC(=O)C34CCC5(C)C(=CCC6C7(C)CC(O)C(O[C@@H]8O[C@H](C(=O)O)[C@@H](O)[C@H](O)[C@H]8O)C(C)(C(=O)O)C7CCC65C)C3CC(C)(C)CC4O)O[C@H](C)[C@@H](O)[C@@H]2O)[C@H](O)[C@@H](O[C@@H]2OC[C@](O)(CO)[C@H]2O[C@@H]2O[C@H](CO)[C@@H](O)[C@H](O)[C@H]2O)[C@H]1O (stereo partly specified),x,x,4.9%[13.5 µM],9.6%[6.45 µM],x,x
Fc1ccc(-c2nc(-c3c(F)cccc3F)[nH]c2-c2ccncc2)cc1,x,x,0.5%,u,x,x
Cc1cn([C@H]2C[C@H](N[S+](=O)([O-])Cc3cc(Cl)cc(Cl)c3)[C@@H](CO)O2)c(=O)[nH]c1=O,x,x,x,79.4µM*,x,x
C=C1[C@H](OC(=O)/C=C(\C)CC)C[C@@H](C(C)C)[C@@H]2[C@H]([C@@H](C)OC(C)=O)C(=O)C[C@@H]12,x,x,x,-11.2%,x,x
c1cc(NC2CCNCC2)nc(-c2cnc3ccccn23)c1,x,x,u,44.7µM*,x,x
SMILES,GALC G270D act,GALK inh,FH mod,NTMT1 inhibitor,B2AR arrestin ag,TSG101-PTAP inh
Cc1ccc(N2CCN(C(=O)c3ccc4c(Cl)c5c(nc4c3)CCCC5)CC2)c(C)c1,i,10.3%,-4.4%,3.5%,i,i
CN(C)CCOc1ccc(-c2nc(-c3ccc4c(c3)CC/C4=N\O)c(-c3ccncc3)[nH]2)cc1,x,x,x,28.2µM*,x,x
COC(=O)CCC1(C)C(C(C)(C)O)C(O)CC2(C)Oc3c(C)c4c(c(OC)c3CC21)C(=O)OC4 (stereo unspecified),x,x,5.5%[53.3 µM],-4.7%[29.8 µM],x,x
CC(C)c1c(C(=O)Nc2ccccc2)c(-c2ccccc2)c(-c2ccc(F)cc2)n1CC[C@@H](O)C[C@@H](O)CC(=O)O,i,x,2.6%[20.6 µM],35.5µM*!,x,x
CC(=O)c1ccc(N2CCN(S(=O)(=O)c3ccc4c(c3)CCCN4C(C)=O)CC2)cc1,x,x,x,-4.5%,x,x
C#Cc1cccc(Nc2ncnc3cc(OCCOC)c(OCCO)cc23)c1,x,x,3.3%[53.3 µM],35.5µM*,x,x
CCN(CC)Cc1ccc(C(=O)N(CCc2ccccc2OC)[C@@H]2CCNC2)cc1,x,x,-3.3%[53.3 µM],0.1%[29.8 µM],x,x
Cc1cc(C)cc(NC(=O)c2cc(S(=O)(=O)N3CCCCCC3)cn2C)c1,i,1.2%,-3.2%,12.6%,i,i
CCCCC(C)(C)[C@H](O)C=C[C@H]1[C@H](O)CC(=O)[C@H]1CC=CCCCC(=O)O,x,x,-10.0%[53.3 µM],50.1µM*,x,x
COCc1c(O)c(C(=O)O)c(C)c2c1OC(=O)c1c(C)cc(O)c(CO)c1O2,x,x,-11.2%[53.3 µM],u,x,x
COc1ccccc1CNC(=O)CSc1ncc2c(n1)-c1ccc(Cl)cc1N(Cc1ccccc1)S2(=O)=O,i,0.7%,-6.9%,2.4%,i,i
CC(=O)O[C@@H]1[C@@H](O)[C@H](O[C@@H]2[C@@H](O)[C@@H](O)[C@H](O[C@H]3[C@H](O[C@H]4[C@H](O[C@H]5CC[C@@]6(C)C(CC[C@]7(C)C6CC=C6[C@@H]8CC(C)(C)CC[C@]8(C(=O)O)CC[C@]67C)[C@]5(C)CO)O[C@H](CO)[C@@H](O)[C@@H]4O)OC[C@@H](O)[C@@H]3O)O[C@H]2C)OC[C@H]1O (stereo partly specified),x,x,2.8%[20.6 µM],5.0%[12.6 µM],x,x
COc1ccc2nc3n[nH]c(C)c3c(NCCOCCO)c2c1,x,x,-0.8%,20µM*!,x,x
O=S(=O)(Nc1nccs1)c1ccc(NCc2cccc(Br)c2O)cc1,x,x,x,-7.1%,x,x
Nc1nc(=S)c2[nH]cnc2[nH]1,i,x,-14.9%[53.3 µM],3.55µM*,x,x
CCN(CC)CCNC(=O)c1c(C)[nH]c(/C=C2\C(=O)Nc3ccc(F)cc32)c1C,i,x,12.6µM*!,35.5µM*,x,x
CCc1ccc(-c2cc3c(N4CCN(c5ccccc5)CC4)nccn3n2)cc1,i,-1.5%,-10.7%,79.4µM*,i,i
Nc1ccc(O)c([N+](=O)[O-])c1,i,x,u,35.5µM*,x,x
CCc1cnc2c(c1SCC(=O)N1CCCCC1)c(=O)n(C)c(=O)n2C,i,-2.1%,1.7%,-0.5%,i,i
Oc1cccc(Nc2cc(-c3ccccc3)ncn2)c1,i,0.0%,-3.8%,39.8µM*,i,i
Nc1ncnc(Nc2ccc(OCc3ccccc3)c(Cl)c2)c1/C=N/OCCN1CCOCC1,x,x,u,5.6%,x,x
COCCN1CCC(C(=O)NO)(S(=O)(=O)c2ccc(Oc3ccc(OC(F)(F)F)cc3)cc2)CC1,x,x,8.5%,-1.0%[57.5 µM],x,x
